Test results published in PubChem BioAssay AID1159580 (chemical genetic matrix, 2015).
The whole screen tested about 5,500 compounds, of which about 2,000 (36%) were called active. Another 18% or so got no clear call; they are omitted. Cut-off read from the data, not from the text of the source: active = normalized growth mostly below about 0.91 (no sharp cut-off); inconclusive = no clear call, values can overlap the other calls; inactive = mostly above about 0.92. This is one part of the list.

Assay: chemical genetic growth profiling, strain panel (AID 1159580);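 note: tested at 20 µM; growth read once vehicle control cultures reached saturation at 30 °C; 1 = growth at the plate median or of vehicle wells; lower values mean less growth of the strain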
Settings: S. cerevisiae deletion strains, growth OD

Measured: normalized growth

O=C(O)Cc1ccccc1I
inactive: locus YAL013W, strain DEP1, hits give low values 1 | locus YBR229C, strain ROT2, hits give low values 0.996 | locus YDL101C, strain DUN1, hits give low values 0.99 | locus YDR150W, strain NUM1, hits give low values 0.988 | locus YEL061C, strain CIN8, hits give low values 1.02 | locus YGR078C, strain PAC10, hits give low values 0.989 | locus YHR030C, strain SLT2, hits give low values 1.06 | locus YHR087W, strain rtc3, hits give low values 0.994 | locus YJL187C, strain SWE1, hits give low values 0.952 | locus YJR043C, strain POL32, hits give low values 1 | locus YJR075W, strain HOC1, hits give low values 0.985 | locus YKL190W, strain CNB1, hits give low values 1.02 | locus YLR039C, strain RIC1, hits give low values 1.03 | locus YLR058C, strain SHM2 (second series), hits give low values 1 | locus YLR085C, strain ARP6, hits give low values 1.05 | locus YLR262C, strain YPT6, hits give low values 1.05 | locus YML094W, strain GIM5, hits give low values 1.01 | locus YMR219W, strain ESC1, hits give low values 1.01 | locus YMR263W, strain SAP30, hits give low values 1.01 | locus YNL153C, strain GIM3, hits give low values 0.975 | locus YNL298W, strain CLA4 (second series), hits give low values 1.07 | locus YNL322C, strain KRE1, hits give low values 1 | locus YNR030W, strain Alg12, hits give low values 1.03 | locus YOL006C, strain TOP1, hits give low values 1.11 | locus YPL055C, strain LGE1, hits give low values 0.978 | locus YPL241C, strain CIN2, hits give low values 1.02 | locus YPR135W, strain CTF4, hits give low values 1.05
